M1 ag: activates human CHRM1 receptor; P11229; CHO-K1 hM1, Fluo-8 calcium fluorescence, agonist mode; 0% DMSO, 100% acetylcholine EC100; activation, % at 3 µM; actives 0.33% (n = 360,000); AID 588814;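 active = activation above the run's mean compound activation plus 3 SD, cut at about 16% in these data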;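 also: peak over basal fluorescence ratio within a 140 s kinetic read after compound addition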
M1 antag: antagonists of human M1 muscarinic receptor | actives 1.3% (n = 360,000) | inhibition, % at 3 µM | CHO-K1 hM1, Fluo-8 calcium fluorescence, ACh EC80 antagonist | AID 588852;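 active = percent inhibition above its own plate's cutoff, namely the mean of that plate's compound wells plus 3 SD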;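 also: peak over basal fluorescence ratio during 140 s after agonist addition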
CHRM1 PAM: potentiates human M1 receptor response to acetylcholine; P11229; CHO-K1 hM1, Fluo-8 calcium fluorescence, ACh EC20; 0% = ACh EC20, 100% = maximal ACh; activation, % at 3 µM; actives 0.088% (n = 360,000); AID 588819; in the data active = activation above about 19%, passing the limit was not always enough
CHRM4 antagonist: CHRM4 antagonism in calcium assay; P08173; CHO-hM4 cells, ACh EC80, Fluo-8 calcium fluorescence; inhibition, % at 3 µM; actives 0.73% (n = 360,000);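 active = inhibition above its plate's cutoff, the mean inhibition of sample wells plus 3 SD, cut at about 27% in these data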
Target sequence (P08173 whole entry, looked up): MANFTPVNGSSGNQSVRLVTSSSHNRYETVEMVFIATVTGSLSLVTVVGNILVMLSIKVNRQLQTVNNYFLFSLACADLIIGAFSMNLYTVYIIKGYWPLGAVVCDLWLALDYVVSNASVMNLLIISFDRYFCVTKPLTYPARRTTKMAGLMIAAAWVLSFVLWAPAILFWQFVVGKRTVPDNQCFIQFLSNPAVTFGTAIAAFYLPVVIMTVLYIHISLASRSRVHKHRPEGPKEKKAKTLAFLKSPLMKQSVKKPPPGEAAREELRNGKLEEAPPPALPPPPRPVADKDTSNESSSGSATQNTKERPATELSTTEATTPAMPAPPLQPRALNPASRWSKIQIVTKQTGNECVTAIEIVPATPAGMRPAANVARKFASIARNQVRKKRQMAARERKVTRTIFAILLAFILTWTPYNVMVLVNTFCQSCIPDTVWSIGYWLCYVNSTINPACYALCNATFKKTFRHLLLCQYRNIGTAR
M4 PAM: potentiates acetylcholine response at human M4 receptor | actives 0.4% (n = 360,000) | AID 624126 | activation, % at 3 µM | CHO-K1 hM4/Gqi5, Fluo-8 calcium fluorescence, ACh EC20; 0% = ACh EC20, 100% = maximal ACh;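 active = activation above its plate's cutoff, the mean activation of sample wells plus 3 SD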
CHRM4 agonist: CHRM4 agonism in calcium assay; P08173; CHO-K1 hM4/Gqi5, Fluo-8 calcium fluorescence; vehicle 0%, full acetylcholine response 100%; activation, % at 3 µM; actives 0.14% (n = 360,000);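 active = activation above the run mean over all test wells plus 3 SD, cut at about 32% in these data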;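 also: peak over basal fluorescence ratio per well then scaled between controls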
Large screens that a line does not name were inactive. A selection: hits, their analogues and other compounds. The true share with any hit is near 2.2%.

CC(O)(c1cccc(F)c1)c1nc(-c2cccc(C#N)c2)cs1 (stereo not given)	none
CCc1ccc2c(c1)c1nnc(NN)nc1n2C	none
CCN(CC)CCCOC(=O)C1(c2ccccc2)CCCC1	M1 antag 99, CHRM4 antagonist 96
COc1ccccc1CNc1ncc(-c2ccc(F)cc2)n1C	M1 antag 45
CC1CCN(CCC(=O)N2CCCc3c2c(=O)oc2ccc(O)cc32)CC1	none
C[C@@H]1CN([C@@H](C)CO)C(=O)CCCn2cc(nn2)CO[C@H]1CN(C)S(=O)(=O)c1ccc(-c2ccccc2)cc1	none
CCn1c(SCC(=O)NNC(=O)c2ccc(C)cc2)nnc1C(C)C	M4 PAM 15
CCOC(=O)C1C(=O)CC(C)(O)C(C(=O)OCC)C1c1ccc(N(CC)CC)cc1 (stereo not given)	none
CN1CCCC(CC2c3ccccc3Sc3ccccc32)C1 (stereo not given)	M1 antag 99, CHRM4 antagonist 99
O=C1CC/C=C\C[C@@H](CC(=O)N(CCO)Cc2ccccc2)C(=O)N[C@H](Cc2ccccc2)CO1	none
O=C(NNC(=S)NC(=O)c1ccc(Br)cc1)c1ccc([N+](=O)[O-])cc1	M1 ag 46.6
CN1CCc2c(sc3c2c(=O)n(-c2ccccc2)c2nncn32)C1	none
COc1ccc(NS(=O)(=O)c2cccc(C(=O)N/N=C/c3cn(-c4ccccc4)nc3-c3ccccc3)c2)cc1	CHRM4 antagonist 51
CC(c1ccccc1)N1C(=O)C2C3CCC(C3)C2C1=O (stereo not given)	none
Cn1c(-c2ccccc2)cnc1NCc1cc2c(cc1[N+](=O)[O-])OCO2	none
CC1(C)Cc2ccccc2-c2n[nH]c(=S)n21	none
COC(=O)c1cccc(NS(=O)(=O)c2ccc(OC)cc2)c1C	none
N#Cc1cc(Sc2ccccn2)c(Sc2ccccn2)cc1C#N	none
Cc1ccc(OCC(=O)Nc2ccc3c(c2)nc(CCN2CCCC2)n3C)cc1	none
CCCC1CC(C)(C(=O)CSc2n[nH]c(-c3ccccc3)n2)OC1=O (stereo not given)	M1 antag 30.1
CCOc1ccc(NCc2cccn2-c2nnc(N3CCC(C(=O)NCCCN4CCCCC4)CC3)s2)cc1	M1 antag 63.3
O=C(CNC(=O)c1ccco1)OCc1cccc(Cl)c1	none
CC1CCCCN1S(=O)(=O)c1ccc(S(=O)(=O)N(Cc2ccccc2)Cc2ccco2)cc1 (stereo not given)	none
CCOC(=O)c1cc2sccc2n1CC(=O)OC(C)C	CHRM1 PAM 18.6
CC(C)(C)c1nc2scc(-c3cccs3)c2c(=O)o1	none
Cc1cccc2cc3c(N)c(C(=O)N4CCc5ccccc54)sc3nc12	M1 antag 30
Cc1ccc(S(=O)(=O)N(C)c2ccc(OCC(=O)Nc3ccc(S(C)(=O)=O)cc3)cc2)cc1	none
CCN1CCN(C(=O)c2cc3c(OC)c(OC)c(OC)cc3[nH]2)CC1	CHRM4 antagonist 61
COc1ccc(Cn2nnc3c(=O)[nH]c(C4CCN(S(=O)(=O)c5ccc(C)cc5)CC4)nc32)cc1	none
CCCCN1C[C@H](Cc2ccccc2)[C@@H](CC(=O)NCc2ccc(OC)cc2)C1=O	none
O=c1nc(Nc2ccc(Br)cc2)sc2ccc([N+](=O)[O-])cc12	none
CC(=O)c1cccc(NS(=O)(=O)c2ccc(NC(=O)N3CCCCC3)cc2)c1	M1 antag 36.2
COc1ccc(N2C(=S)NC3CS(=O)(=O)CC32)cc1 (stereo not given)	CHRM4 antagonist 28
Cc1cc(C)c(NC(=O)C2CC3CCC2C3)c(C)c1 (stereo not given)	none
CC1Cc2cc(-c3csc(NC(=O)Cc4cccs4)n3)ccc2N1S(C)(=O)=O (stereo not given)	M1 antag 26, CHRM4 antagonist 29
O=C(Nc1cccc(F)c1)NC1CCCCC1	none
COC(CN(C)C(=O)c1ccc(CS(=O)(=O)c2ccccc2C)o1)OC	none
CCCCN(CCCC)CCCN1CC(=O)N2[C@@H](Cc3c([nH]c4ccccc34)C2(C)C)C1=O	CHRM4 antagonist 85.9
Cc1ccc(Cn2nnc3c(=O)[nH]c(C4CCN(S(=O)(=O)c5ccccc5)CC4)nc32)cc1	none (no result: M1 antag)
CCCCCCCCCCCCCCCC[N+](C)(C)CC	M1 antag 90, CHRM4 antagonist 52
COc1ccc(C(=O)NNC(=S)NC(=O)c2cccs2)cc1	none
CC1CCN(CCCCOc2ccccc2Br)CC1	none
Cc1cc(OCC(=O)Nc2ccc(CN3CCCCC3)cc2)ccc1Cl	M1 antag 50, CHRM4 agonist 36
CCCCOc1ccc(S(=O)(=O)N2CCN(c3ccc(N4CCN(CC)CC4)nn3)CC2)cc1	none
CC1CN(C(=O)c2cccc(S(=O)(=O)N3CCN(c4ccccc4)CC3)c2)CC(C)O1 (stereo not given)	none
CCOC(=O)C1CCCN(C2CC(=O)N(c3cccc(C(F)(F)F)c3)C2=O)C1 (stereo not given)	M1 ag 65, M1 antag 40
Cc1ccccc1S(=O)(=O)Cc1ccc(C(=O)NC2CCCCCC2)o1	M4 PAM 15.3
Cc1ccc(CS(=O)(=O)CCC(=O)NCCC(C)C)cc1	M4 PAM 34
Cc1cc(C)c(C#N)c(SCc2ccccc2[N+](=O)[O-])n1	none
CCCCN1CCc2[nH]c(=S)[nH]c(=O)c2C1	CHRM1 PAM 24.6
Cc1nn(CCCC(=O)Nc2cccnc2Cl)c(C)c1[N+](=O)[O-]	CHRM4 antagonist 29
COc1cc(F)ccc1-c1cc(C(=O)NCc2ccc(F)cc2)[nH]n1	none
O=[N+]([O-])c1ccc(/C=C/C2=NN(c3ccccc3)C(c3ccco3)C2)o1 (stereo not given)	M1 ag 66.2, M1 antag 60.0
COc1ccc(NC(=S)NCCN2CCOCC2)c(OC)c1	M4 PAM 16
O=[N+]([O-])c1ccc(NC(=S)NCCc2ccc(F)cc2)cc1	M1 antag 33
O=C(COC(=O)c1ccc(S(=O)(=O)N2CCCC2)cc1)Nc1cccc(F)c1	none
